Values joined by “and” are separate entries in the source; they are usually repeats but may differ in a detail not shown here. Equal entries are not always repeated. Compounds without any hit were thinned out: in the full panel of roughly 83,000, 20% have a hit.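 In brief: 96-well plates, 48 h treatment, single concentration, percent growth endpoint.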 Active and inactive are the calls of the source. Rule for the calls: active = growth percent below 10; inactive = the rest.
Key:
Assay in all cases: NCI-60 one-dose screen, 48 h (100 = growth as untreated, 0 = no growth, -100 = all killed)
[1] = test system: BT-549 breast; conditions: 10 µM
[2] = test system: MDA-MB-435 melanoma; conditions: 10 µM
[3] = test system: SW-620 colon; conditions: 10 µM
[4] = test system: MCF7 breast
[5] = test system: HCT-116 colon; conditions: 10 µM
[6] = test system: HCC-2998 colon; conditions: 10 µM
[7] = test system: KM12 colon; conditions: 10 µM

Row | SMILES | growth [1] | growth [2] | growth [3] | growth ([4]; 10 µM) | growth [5] | growth [6] | growth [7] | growth ([4]; 100 µM) | growth ([4]; 25 µM)
1 | COc1ccc2oc(-c3ccc(Cl)cc3)c(N3CCN(C)CC3)c2c1 | 134% (inactive) | -19.3% (active) | 0.0094% (active) | -75.8% (active) | 22.4% (inactive) | -12.4% (active) | -46.6% (active) | – | –
2 | Cn1ncc2cc3c(Nc4ccc(Cl)cc4)cccc3nc21 | 97.4% (inactive) | 100% (inactive) | 97.5% (inactive) | 86.8% (inactive) | 85.6% (inactive) | 110% (inactive) | 90.8% (inactive) | – | –
3 | Cc1cc(Cl)ccc1NC(=O)/C(Cl)=C1/Sc2ccccc2NC1=O | 115% (inactive) | 99.7% (inactive) | 113% (inactive) | 70.8% (inactive) | 76.7% (inactive) | 119% (inactive) | 96.4% (inactive) | – | –
4 | COc1cccc(C(c2cc3c(cc2O)OCO3)N2CCOCC2)c1OC (stereo not drawn) | 94.7% (inactive) | 98% (inactive) | 102% (inactive) | 96.5% (inactive) | 102% (inactive) | 113% (inactive) | 108% (inactive) | – | –
5 | CN(C)CCNc1cccc2sc3ccc(O)cc3c(=O)c12 | 65.8% (inactive) | 29.3% (inactive) | 24.5% (inactive) | 27.8% (inactive) | 25.3% (inactive) | 17.9% (inactive) | 24.7% (inactive) | – | –
6 | COc1ccc(N)c2c1C(=O)c1ccccc1C2=O | – | 108% (inactive) | 106% (inactive) | 95.2% (inactive) | 102% (inactive) | 105% (inactive) | 102% (inactive) | – | –
7 | Clc1c(Cl)c(Cl)c2c(nnn2C2CCCO2)c1Cl (stereo not drawn) | – | – | – | – | – | – | – | 3.55% (active) and -84.2% (active) | –
8 | N#CC(=C1C=CC(=NO)C=C1)c1ccccc1 | -7.31% (active) | -20.7% (active) | 1.65% (active) | 8.32% (active) | -47.8% (active) | 90.6% (inactive) | -57% (active) | – | –
9 | CCC(C)(c1ccc(O)c(C)c1)c1ccc(O)c(C)c1 | 192% (inactive) | 78.8% (inactive) | 111% (inactive) | 111% (inactive) | 94% (inactive) | 107% (inactive) | 94.6% (inactive) | – | –
10 | C=C(C)[C@@H]1CCc2c(O)c(O)c(=O)cc(C)c2C1 | – | – | – | – | – | – | – | -84.1% (active) and -67.9% (active) | –
11 | COc1cc2c(cc1C[N+](C)(C)CSc1ccccc1)-c1ccccc1CC2 | – | – | – | – | – | – | – | -75.8% (active) and -73.3% (active) | –
12 | CC1CCC2(C(=O)O)CCC3(C)C(=CCC4C5(C)CC(O)C(O)C(C)(CO)C5C(O)CC43C)C2C1C (stereo not drawn) | 114% (inactive) | 110% (inactive) | 107% (inactive) | 96.9% (inactive) | 103% (inactive) | – | 104% (inactive) | – | –
13 | O=C(CNS(=O)(=O)Cc1ccccc1)NNc1ccccc1 | 82.9% (inactive) | 21.9% (inactive) | – | 76.5% (inactive) | 55.6% (inactive) | 70.5% (inactive) | 15% (inactive) | – | –
14 | C=C1N(C)c2ccc(Cl)cc2C1(C)C | 66.9% (inactive) | 77.1% (inactive) | 57.4% (inactive) | 89% (inactive) | 17.2% (inactive) | 68.7% (inactive) | 40.2% (inactive) | – | –
15 | N#CC(=S)Nc1cccc(Cl)c1 | – | – | – | – | – | – | – | 0.126% (active) and -100% (active) | –
16 | O=C(CCc1ccccc1)ON1C(=S)C(c2ccccc2)(c2ccccc2)N=C1Sc1ccccc1 | – | – | – | – | – | – | – | 1.09% (active) and 4.44% (active) | –
17 | O=C(O)c1ccccc1.[Ag] | 99.4% (inactive) | 88.5% (inactive) | – | 96.4% (inactive) | 96.8% (inactive) | 109% (inactive) | 89.3% (inactive) | – | –
18 | N#C/C(=C/N1C(=O)/C(=C/c2ccc([N+](=O)[O-])cc2)SC1=S)c1nc2ccccc2s1 | 84% (inactive) | 99% (inactive) | 87.8% (inactive) | 60.7% (inactive) | 85.9% (inactive) | 92.6% (inactive) | 89.7% (inactive) | – | –
19 | CCC(=O)Oc1ccc(/C=N/NC(N)=S)nc1 | 51.2% (inactive) | 54.9% (inactive) | 49.5% (inactive) | 22.5% (inactive) | 42% (inactive) | – | 60.5% (inactive) | – | –
20 | CO[C@@]12[C@H](COC(N)=O)C3=C(C(=O)C(C)=C(N)C3=O)N1C[C@@H]1N[C@@H]12 | – | – | – | – | – | – | – | – | -17.6% (active) and -61.3% (active)
21 | Nc1nc(N)c2cc(Sc3ccc4ccccc4c3)ccc2n1 | 67.4% (inactive) | 33.8% (inactive) | 18.9% (inactive) | 25.2% (inactive) | 15.4% (inactive) | -39.4% (active) | 23.8% (inactive) | – | –
22 | O=Nc1ccc(Nc2ccccc2)cc1 | 78.8% (inactive) | 83.6% (inactive) | 70.1% (inactive) | 67.2% (inactive) | 78.4% (inactive) | 93.8% (inactive) | 93.3% (inactive) | – | –
23 | CN(CC(=O)O)c1ccc(/C=C/c2ccnc3ccccc23)cc1 | 65.3% (inactive) | 38.1% (inactive) | 84.3% (inactive) | 31.8% (inactive) | 89.4% (inactive) | 91.9% (inactive) | 85.2% (inactive) | – | –
24 | Cc1c(-c2ccccc2)[nH]c2ccccc12 | – | 111% (inactive) | 99.3% (inactive) | 79.7% (inactive) | 113% (inactive) | 102% (inactive) | 103% (inactive) | – | –
25 | CN(C)c1ccc(/C=C/c2ccnc3ccccc23)cc1N | 60.3% (inactive) | 38.6% (inactive) | 78.4% (inactive) | 62.9% (inactive) | 49.3% (inactive) | 104% (inactive) | 61.5% (inactive) | – | –
26 | Cc1cc(C)c(N2C(=O)CC(Sc3ccccc3N)C2=O)c(C)c1 (stereo not drawn) | 96.2% (inactive) | -20.8% (active) | 55.9% (inactive) | 31.7% (inactive) | 79.2% (inactive) | – | 50.9% (inactive) | – | –
27 | Cc1cc(N=C2C=CC(=[N+](C)C)C=C2)c(N)cc1N | 96.3% (inactive) | 101% (inactive) | 84.9% (inactive) | 68.8% (inactive) | 82.2% (inactive) | 60.8% (inactive) | 89% (inactive) | – | –
28 | O=C(NC(=S)Nc1ccccn1)c1ccccc1 | 77.1% (inactive) | 105% (inactive) | 96.1% (inactive) | 24.3% (inactive) | 87.9% (inactive) | – | 97% (inactive) | – | –
29 | O=S(=O)(c1cc(Cl)ccc1O)c1cc(Cl)ccc1O | – | 93.4% (inactive) | 86.3% (inactive) | 92.9% (inactive) | 77.1% (inactive) | 99.5% (inactive) | 98.1% (inactive) | – | –

From PubChem BioAssay (NCI)
